Assay results published in the supplement of paper PMC6555819.

What was measured:
Assay in all cases: PBM binding z-score (relative to random genomic background probes); higher = stronger binding; sequences stand for … in GC…GCGATTGACAGCGTAGAATGAAGG
[1] = system: PPARg:RXRa DBDmut IVT, anti-RXR (DBD mutation: RXRa K156A/R161A, NR concentration 270 nM, RXRa partner concentration 90 nM)
Outline: (§1)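 For binding z-scores, the reference was random background probes on custom Agilent 4×180K protein-binding microarrays. These arrays were incubated 1 h with ligand-free nuclear receptor dimers in PBS pH 7.4, 2% milk, 0.02% Triton X-100, 1 mM DTT, 0.2 mg/mL BSA and 0.4 mg/ml salmon testes DNA. Fluorescence was scanned after antibody detection of each partner (one per run) and regression-normalized.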

[2] = system: PPARg:RXRa IVT, anti-PPARg (NR concentration 270 nM, RXRa partner concentration 90 nM)
Outline: as §1

[3] = system: PPARg DBDmut:RXRa IVT, anti-PPARg (DBD mutation: PPARg1 K132A/R137A, NR concentration 270 nM, RXRa partner concentration 90 nM)
Outline: as §1

[4] = system: PPARg DBDmut IVT, anti-PPARg (DBD mutation: PPARg1 K132A/R137A, NR concentration 270 nM)
Outline: as §1

[5] = system: PPARg homodimer (NR concentration 180 nM)
Outline: as §1

[6] = system: PXR:RXRa (NR concentration 270 nM, RXRa partner concentration 90 nM)
Outline: as §1

[7] = system: PXR homodimer (NR concentration 270 nM)
Outline: as §1

[8] = system: RARa:RXR (NR concentration 270 nM, RXRa partner concentration 90 nM)
Outline: as §1

[9] = system: RARa homodimer (NR concentration 270 nM)
Outline: as §1

[10] = system: RARb:RXRa (NR concentration 270 nM, RXRa partner concentration 90 nM)
Outline: as §1

Row | Sequence | PBM binding z-score [1] | PBM binding z-score [2] | PBM binding z-score [3] | PBM binding z-score [4] | PBM binding z-score [5] | PBM binding z-score [6] | PBM binding z-score [7] | PBM binding z-score [8] | PBM binding z-score [9] | PBM binding z-score [10]
1 | CAAACTAAGTCACAGAGGTCAAAGTCCGTGCGTA | 2.87 | 3.84 | 0.32 | 0.368 | 4.44 | 5.86 | 3.71 | 6.39 | 2.59 | 4.05
2 | TGGATGAGGTTATAAGATCAGGGAACGTTGCAAA | -0.0803 | 0.649 | 0.558 | 0.341 | 0.81 | 0.986 | 0.518 | 1.34 | 0.465 | 1.25
3 | AGTCAAGGTTCACTAGGTAACGTAAGATTCAGCT | 2.7 | 4.17 | 0.684 | 1.3 | 1.04 | 1.83 | 0.833 | 1.9 | -0.0473 | 2.75
4 | CGAACGAGGGCACGAGTTGATAGCAAATGCCGAT | 3.89 | 3.93 | 0.0277 | -0.0688 | -0.0293 | 0.738 | 0.271 | 1.12 | -0.123 | 2.6
5 | ATCGAAAGGTCGGGGTGAGTATAGAGAAAGGGAA | 1.56 | 2.45 | 1.09 | 2.25 | 1.98 | 2.77 | 1.39 | 3.03 | 1.53 | 3.83
6 | GCTTGTGGATCAAGGTTAAGAAAGACTAAGCTAA | 0.991 | 1.19 | -0.0361 | 0.0112 | 0.339 | 0.429 | -0.166 | 0.735 | -0.249 | 0.702
7 | ATCTCTAGGTAAAGCTAGTTCAGTGAATGCAAAT | 2.03 | 1.83 | 0.606 | 0.732 | 0.371 | 1.07 | 0.241 | 0.383 | 0.278 | 0.0194
8 | AGAATGAGGTTATACGTGGATCAGGGAAGAAAGT | 3.62 | 2.12 | 1.26 | 0.938 | 1.69 | 1.17 | 0.993 | 1.89 | 0.612 | 1.55
9 | AGAATGAGGTTAAGATCAGGGTAACAGAATACAT | 3.19 | 3.28 | 1.74 | 0.532 | 1.13 | 1.73 | 0.602 | 2.85 | 0.262 | 2.08
10 | ATCGAAAGGTCGTGAGCTGAGTATACAGAAAGGC | -0.173 | 1.49 | 0.42 | 0.76 | 1.16 | 2.75 | 0.0585 | 3.56 | -0.0844 | 3.76
11 | TCAGACAGGTGAAGGTAACACAGGTACGCAGTCG | 2.57 | 1.37 | -0.146 | 0.0418 | 1.19 | 1.02 | 0.463 | 1.28 | 0.787 | 1.32
12 | CGAACTAGCTCATCCAGGACAGTGAATACATTGA | 0.221 | -0.126 | -0.227 | 0.607 | 0.205 | -0.344 | 0.167 | -0.0855 | -0.0939 | -0.208
13 | GCGTGTAGATCAAGGTTAAGAAAGACTAAGCTAA | -0.0954 | 0.359 | -0.293 | -0.542 | 0.178 | 0.409 | 0.176 | 1.16 | -0.389 | 0.791
14 | TCATATAGGTAATCCAGGTGAAAGTCGGCATCTA | 4.8 | 4.82 | 1.66 | 1.21 | 1.69 | 0.657 | 0.114 | 1.28 | 0.866 | 0.724
15 | CGAACTAGGTCGTTGACAGGACAGTGAATAGTAA | 5.75 | 5.01 | 0.86 | 0.354 | 0.203 | 0.234 | -0.188 | 0.276 | -0.436 | 1.18
16 | TCTGCGAGGTCAACGATGGTCAGCTAATCTGCTA | 3.66 | 4.67 | 0.567 | 1.25 | 3.27 | 5.4 | 1.03 | 5.37 | 0.126 | 5.18
17 | ACTCGGAGGACCAAGGTCAGAGCTACGCCAGTGA | -0.502 | 0.431 | -1.19 | -0.608 | 1.18 | 1.34 | 0.0514 | 1.88 | -0.14 | 2.86
18 | CGAAGTAGGTCAGAACAGGACAGTGAAGGATGAT | 7.52 | 7.53 | 0.926 | 0.783 | 1.04 | 0.897 | -0.0169 | 0.781 | 0.475 | 2.75
19 | ACAGACAGGTGATGCAGGTAACTCAGGCTATCAT | 0.0988 | 0.729 | 0.0271 | 0.231 | 0.328 | -0.33 | 0.04 | -0.107 | 0.231 | -0.0709
20 | GCGACTGGGTCATCAGCAGGTTACCATAACTTAA | 5.38 | 5.94 | 0.513 | -0.691 | 1.31 | 2.22 | -0.585 | 3.39 | -0.469 | 3.23
21 | CATCCAAGGTCAATGCTAGGTCAGTGAAAGCATT | 3.38 | 4.16 | 0.505 | 0.239 | 5.51 | 4.73 | 1.76 | 5.95 | 2.23 | 5.04
22 | CGAAATAGGTCAGAACAGGACAGTGAAGGATGAT | 6.51 | 6.4 | 1.62 | 1.69 | 1.47 | 1.69 | 0.395 | 1.87 | 1.05 | 3.71
23 | TCTTGTAGACCAGCAGGTTAAGAAAGCTGGCCAA | 1.63 | 0.1 | -1.37 | -0.977 | -0.0673 | 0.0995 | -0.534 | 0.371 | -0.568 | 0.179
24 | AAAATGAGGTTATACGTAGATCAGGGAAGAAAGT | 4.62 | 3.11 | 2.19 | 1.29 | 0.818 | 1.37 | 0.994 | 1.99 | 0.921 | 1.56
